Source: PubChem BioAssay AID488848 (Broad Institute, 2010)
Results with a measured potency or affinity are listed apart. Activity calls are given as the source filed them.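 The calls were made as follows: active = compounds lowering caspase signal with half-maximal concentration at most ten times their top tested dose; inconclusive = flat curve with 30 to 70% inhibition, or poor fit; inactive = the rest.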

Assay: suppression of cytokine-induced beta-cell apoptosis – INS-1E, caspase luminescence, dry powder, beta-cell apoptosis inhibitor project, dose response (AID 488848)
Conditions: INS-1E cytokine-induced caspase-3/7 luminescence, 48 h; series mostly up to 19.5 µM

outcome, inactive:
C[C@@H]1CN([C@@H](C)CO)C(=O)c2cccc(NC(=O)Nc3cccc4ccccc34)c2O[C@H]1CN(C)S(=O)(=O)c1ccccc1F, COc1cccc(S(=O)(=O)N(C)C[C@@H]2Oc3c(NC(=O)Nc4cccc5ccccc45)cccc3C(=O)N([C@@H](C)CO)C[C@H]2C)c1, COc1ccc(S(=O)(=O)N(C)C[C@@H]2Oc3c(NC(=O)Nc4cccc5ccccc45)cccc3C(=O)N([C@@H](C)CO)C[C@H]2C)cc1F, C[C@@H]1CN([C@@H](C)CO)C(=O)c2cccc(NC(=O)Nc3cccc4ccccc34)c2O[C@H]1CN(C)S(=O)(=O)c1cccc(F)c1, COc1ccc(S(=O)(=O)N(C)C[C@@H]2Oc3c(NC(=O)Nc4cc(F)cc5c4OCOC5)cccc3C(=O)N([C@@H](C)CO)C[C@H]2C)cc1, COc1ccc(S(=O)(=O)N(C)C[C@@H]2Oc3c(NC(=O)Nc4cccc5c4CC(C)(C)O5)cccc3C(=O)N([C@@H](C)CO)C[C@H]2C)cc1, COc1ccc(S(=O)(=O)N(C)C[C@@H]2Oc3c(NC(=O)Nc4cccc5ccccc45)cccc3C(=O)N([C@@H](C)CO)C[C@H]2C)c(OC)c1, COc1ccc(S(=O)(=O)N(C)C[C@@H]2Oc3c(NC(=O)Nc4cc(F)ccc4F)cccc3C(=O)N([C@@H](C)CO)C[C@H]2C)cc1, C[C@@H]1CN([C@@H](C)CO)C(=O)c2cccc(NC(=O)Nc3cccc4ccccc34)c2O[C@H]1CN(C)S(=O)(=O)c1ccc(-c2ccccc2)cc1, COc1ccc(S(=O)(=O)N(C)C[C@@H]2Oc3c(NC(=O)Nc4ccccc4-c4ccccc4)cccc3C(=O)N([C@@H](C)CO)C[C@H]2C)cc1, COc1ccc(S(=O)(=O)N(C)C[C@@H]2Oc3c(NC(=O)Nc4cccc5ccccc45)cccc3C(=O)N([C@@H](C)CO)C[C@H]2C)cc1Cl, COc1ccc(S(=O)(=O)N(C)C[C@@H]2Oc3c(NC(=O)Nc4ccc5occc5c4)cccc3C(=O)N([C@@H](C)CO)C[C@H]2C)cc1, C[C@@H]1CN([C@@H](C)CO)C(=O)c2cccc(NC(=O)Nc3cccc4ccccc34)c2O[C@H]1CN(C)S(=O)(=O)c1ccc(Cl)cc1, C[C@@H]1CN([C@@H](C)CO)C(=O)c2cccc(NC(=O)Nc3ccc(F)cc3)c2O[C@H]1CN(C)S(=O)(=O)c1ccc(Cl)cc1, COc1ccc(S(=O)(=O)N(C)C[C@@H]2Oc3c(NC(=O)NC4CCCc5ccccc54)cccc3C(=O)N([C@@H](C)CO)C[C@H]2C)cc1 (stereo not given in full), COc1ccc(S(=O)(=O)N(C)C[C@@H]2Oc3c(NC(=O)Nc4ccc5c(c4)OCCO5)cccc3C(=O)N([C@@H](C)CO)C[C@H]2C)cc1, COc1ccc(S(=O)(=O)N(C)C[C@@H]2Oc3c(NC(=O)Nc4cccc5c4NSN5)cccc3C(=O)N([C@@H](C)CO)C[C@H]2C)cc1, C[C@@H]1CN([C@@H](C)CO)C(=O)c2cccc(NC(=O)Nc3cccc4ccccc34)c2O[C@H]1CN(C)S(=O)(=O)c1ccc(F)cc1, C[C@@H]1CN([C@@H](C)CO)C(=O)c2cccc(NC(=O)Nc3cccc4ccccc34)c2O[C@H]1CN(C)S(=O)(=O)c1ccc2c(c1)CCC(=O)N2, COc1ccc(S(=O)(=O)N(C)C[C@@H]2Oc3ccc(NC(=O)Nc4cccc5ccccc45)cc3C(=O)N([C@@H](C)CO)C[C@H]2C)cc1, C[C@@H]1CN([C@@H](C)CO)C(=O)c2cccc(NC(=O)Nc3cccc4ccccc34)c2O[C@H]1CN(C)S(=O)(=O)c1ccc(Oc2ccccc2)cc1, C[C@@H]1CN([C@@H](C)CO)C(=O)c2cccc(NC(=O)Nc3cccc4ccccc34)c2O[C@H]1CN(C)S(=O)(=O)Cc1ccc(F)cc1, COc1ccc(S(=O)(=O)N(C)C[C@@H]2Oc3c(NC(=O)Nc4cccc(C(F)(F)F)c4)cccc3C(=O)N([C@@H](C)CO)C[C@H]2C)cc1, Cc1ccc(S(=O)(=O)N(C)C[C@@H]2Oc3c(NC(=O)Nc4ccc(F)cc4)cccc3C(=O)N([C@H](C)CO)C[C@H]2C)cc1, COc1ccccc1S(=O)(=O)N(C)C[C@@H]1Oc2c(NC(=O)Nc3cccc4ccccc34)cccc2C(=O)N([C@@H](C)CO)C[C@H]1C
